Several values for one entry are separate records, joined by “and”; a condition that tells them apart may be missing. Equal entries are not always repeated. Some compounds were tested as several samples or in several runs, with calls that do not always agree. Activity calls are given as the source filed them.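 The calls were made as follows: active = normalized viability below 100% at a tested concentration; inactive = the rest.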

Among the data in PubChem BioAssay are viability values, retold here.

The first assay is described as follows: ovarian cancer cell viability with rucaparib, profiling panel, oncology-focused library, rucaparib conditional (AID 1508598). The note with it: patient-derived ovarian cancer cells, CellTiter-Glo viability, 144 h; at 0.000305 µM; OCI-C5x cells; with rucaparib 10 µM; stronger effect = lower value; 100% = cells with rucaparib alone. (ATP-based viability assays read luminescence as a measure of living cells.)
For `Cc1ccc(NC(=O)c2ccc(CN3CCN(C)CC3)cc2)cc1Nc1nccc(-c2cccnc2)n1`, the viability was 112% (inactive) and 107% (inactive).

As for `O=NN(CCCl)C(=O)NC1CCCCC1`, the viability is 106% (inactive).

For the compound `O=c1c(O)c(-c2ccc(O)c(O)c2)oc2cc(O)cc(O)c12`, the viability was 118% (inactive).

With `COc1cc2c(N3CCN(C(=O)Nc4ccc(OC(C)C)cc4)CC3)ncnc2cc1OCCCN1CCCCC1`, the viability is 113% (inactive).

`COC(=O)Nc1nc2ccc(C(=O)c3cccs3)cc2[nH]1`: the viability is 120% (inactive).

With `CN(Cc1cnc2nc(N)nc(N)c2n1)c1ccc(C(=O)N[C@@H](CCC(=O)O)C(=O)O)cc1`, the viability is 110% (inactive).

The same assay, now with this note: patient-derived ovarian cancer cells, CellTiter-Glo viability, 144 h; at 0.000305 µM; OCI-C5x cells; without rucaparib; stronger effect = lower value.
Turning to `Cc1ccc(NC(=O)c2ccc(CN3CCN(C)CC3)cc2)cc1Nc1nccc(-c2cccnc2)n1`, the viability is 107% (inactive) and 98.4% (active).

As for `O=NN(CCCl)C(=O)NC1CCCCC1`, the viability is 116% (inactive).

For the compound `O=c1c(O)c(-c2ccc(O)c(O)c2)oc2cc(O)cc(O)c12`, the viability was 113% (inactive).

With `COc1cc2c(N3CCN(C(=O)Nc4ccc(OC(C)C)cc4)CC3)ncnc2cc1OCCCN1CCCCC1`, the viability is 103% (inactive).

Turning to `COC(=O)Nc1nc2ccc(C(=O)c3cccs3)cc2[nH]1`, the viability was 106% (inactive).

`CN(Cc1cnc2nc(N)nc(N)c2n1)c1ccc(C(=O)N[C@@H](CCC(=O)O)C(=O)O)cc1`: the viability was 111% (inactive).

Still in this assay, the particulars now being: patient-derived ovarian cancer cells, CellTiter-Glo viability, 144 h; at 0.000305 µM; OCI-P5x cells; with rucaparib 20 µM; stronger effect = lower value; 100% = cells with rucaparib alone.
As for `Cc1ccc(NC(=O)c2ccc(CN3CCN(C)CC3)cc2)cc1Nc1nccc(-c2cccnc2)n1`, the viability was 97.9% (active) and 85.2% (active).

With `O=NN(CCCl)C(=O)NC1CCCCC1`, the viability was 87.5% (active).

In the case of `O=c1c(O)c(-c2ccc(O)c(O)c2)oc2cc(O)cc(O)c12`, the viability was 92% (active).

As for `COc1cc2c(N3CCN(C(=O)Nc4ccc(OC(C)C)cc4)CC3)ncnc2cc1OCCCN1CCCCC1`, the viability is 86.7% (active).

On to `COC(=O)Nc1nc2ccc(C(=O)c3cccs3)cc2[nH]1`, for which the viability is 89% (active).

Regarding `CN(Cc1cnc2nc(N)nc(N)c2n1)c1ccc(C(=O)N[C@@H](CCC(=O)O)C(=O)O)cc1`, the viability is 113% (inactive).

The same assay, now with this note: patient-derived ovarian cancer cells, CellTiter-Glo viability, 144 h; at 0.000305 µM; OCI-P5x cells; without rucaparib; stronger effect = lower value.
As for `Cc1ccc(NC(=O)c2ccc(CN3CCN(C)CC3)cc2)cc1Nc1nccc(-c2cccnc2)n1`, the viability was 98.1% (active) and 85.5% (active).

For `O=NN(CCCl)C(=O)NC1CCCCC1`, the viability is 105% (inactive).

As for `O=c1c(O)c(-c2ccc(O)c(O)c2)oc2cc(O)cc(O)c12`, the viability was 92.3% (active).

For `COc1cc2c(N3CCN(C(=O)Nc4ccc(OC(C)C)cc4)CC3)ncnc2cc1OCCCN1CCCCC1`, the viability was 88.3% (active).

As to `COC(=O)Nc1nc2ccc(C(=O)c3cccs3)cc2[nH]1`, the viability was 84.1% (active).

For the compound `CN(Cc1cnc2nc(N)nc(N)c2n1)c1ccc(C(=O)N[C@@H](CCC(=O)O)C(=O)O)cc1`, the viability is 112% (inactive).

The viability is a read-out of living cells in per cent, often relative to untreated cells.
